In all, about 320,000 compounds went through this assay and about 8,000 (2.5%) were called active. Rule as the data show it: active = activation above about 47%; inactive = the rest. This excerpt belongs to a sample that is enriched for actives.

In the test the target is Aryl hydrocarbon receptor (Homo sapiens) (UniProt P35869). The test can be described thus: AHR activators, primary screen, cell-based, luminescence, luciferase reporter, human (AID 2796).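 Also: 0% = vehicle wells and 100% = reference agonist.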 To be noted: AHR-responsive luciferase reporter cells, at 5 µM, hits give high values.
Sequence of Aryl hydrocarbon receptor (Homo sapiens) (P35869 whole entry, looked up): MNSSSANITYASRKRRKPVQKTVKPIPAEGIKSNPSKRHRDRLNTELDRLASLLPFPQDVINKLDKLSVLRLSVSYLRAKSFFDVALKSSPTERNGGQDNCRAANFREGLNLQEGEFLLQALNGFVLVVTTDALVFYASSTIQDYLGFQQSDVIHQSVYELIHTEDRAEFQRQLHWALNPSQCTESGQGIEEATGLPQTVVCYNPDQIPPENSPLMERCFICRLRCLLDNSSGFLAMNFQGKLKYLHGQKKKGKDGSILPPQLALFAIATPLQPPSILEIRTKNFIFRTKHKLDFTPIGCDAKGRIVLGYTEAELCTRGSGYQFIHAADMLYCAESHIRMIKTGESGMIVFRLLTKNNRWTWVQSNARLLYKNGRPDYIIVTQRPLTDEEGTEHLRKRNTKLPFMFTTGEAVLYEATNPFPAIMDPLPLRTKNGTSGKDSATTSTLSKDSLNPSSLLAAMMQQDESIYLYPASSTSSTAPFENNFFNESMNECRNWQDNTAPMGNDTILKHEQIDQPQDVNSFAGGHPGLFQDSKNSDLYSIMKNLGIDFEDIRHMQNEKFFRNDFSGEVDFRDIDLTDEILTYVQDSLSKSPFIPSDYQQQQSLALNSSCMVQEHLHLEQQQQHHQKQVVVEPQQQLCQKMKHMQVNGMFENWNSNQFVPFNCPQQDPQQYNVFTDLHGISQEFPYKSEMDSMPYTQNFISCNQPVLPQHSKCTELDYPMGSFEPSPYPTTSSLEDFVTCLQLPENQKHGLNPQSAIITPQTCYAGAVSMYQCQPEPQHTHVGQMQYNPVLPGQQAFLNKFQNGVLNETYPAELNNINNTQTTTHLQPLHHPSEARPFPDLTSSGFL
Turning to `COc1ccc2c(c1O)-c1cccc3c1[C@@H](C2)N(C)CC3`, the activation was 64.4% (active).
The same measure for `Nc1ccc(C(=O)N/N=C2/CN3CCC2CC3)cc1`: 3.27% (inactive); for `COC1=CC=C2[C@H]3Cc4ccc(OC)c5c4[C@@]2(CCN3C)C1O5` (stereo not given in full): -1.46% (inactive); for `CN(C)CCN(CC1CCCN(Cc2ccccc2F)C1)C(=O)Cc1ccc(F)c(F)c1` (stereo not given): -0.87% (inactive).
Regarding `CCOC(=O)C1=C(C)OC(N)=C(C(=O)OC)C12C(=O)Nc1ccc(Br)cc12` (stereo not given), the activation was 57% (active).
On to `O=C(NC(c1ccc(Cl)cc1)P(=O)(Oc1ccccc1)Oc1ccccc1)OCc1ccccc1` (stereo not given), for which the activation was 1.2% (inactive).
In the case of `N[C@@H](Cc1c[nH]c2ccccc12)c1nnc(SCc2c(F)cccc2Cl)o1`, the activation was 60.4% (active).
For `CCOC(=O)CC1=C(C(=O)OCC)C2(C(=O)N1)C(C(=O)OC)=C(N)Oc1ccccc12` (stereo not given), the activation was 10% (inactive).
On to `COc1c(O)ccc2c1-c1c3c(cc4c1C(C2)N(C)CC4)OCO3` (stereo not given), for which the activation is 4.84% (inactive).
Take `COC(=O)CN1C(=O)C2(C(C(=O)OC)=C(N)Oc3ccccc32)C2=C1CC(C)(C)CC2=O` (stereo not given): the activation was 2.04% (inactive).
Regarding `CCOC(=O)C(O)(c1ccc(N=Cc2ccccc2O)c(C)c1)C(F)(F)F` (stereo not given), the activation is -2.72% (inactive).
With `CC1(C)C(c2ccccc2)=NC(c2cccnc2)=[N+]1[O-]`, the activation was 1.07% (inactive).
`COc1ccc(NC(=O)c2cn(CCC#N)nc2-c2ccc([N+](=O)[O-])cc2)cc1`: the activation was 0% (inactive).
As to `COc1cc2nc(N3CCN(C(=O)[C@@H]4CCCO4)CC3)nc(N)c2cc1OC`, the activation is 5.62% (inactive).
For the compound `c1ccc(CCN2CCC3(CC2)OCCO3)cc1`, the activation was -0.2% (inactive).

(Values after PubChem BioAssay AID2796 (The Scripps Research Institute Molecular Screening Center, 2010).)
